Laboratory results reported in the supplement of paper PMC3342239.
Structures can show the parent of a compound that is named as a salt.

Each compound was assayed on Saccharomyces cerevisiae (assay: fraction of cells in G1 phase (DNA content, flow cytometry); higher = more cells with unreplicated DNA (G1 delay)). Settings: temperature: 30 C; YPD; JTY2953 pdr5 snq2 (sensitized); drug added to: cultures diluted from stationary phase; 6-7 h.
Summary of the method: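 Library drugs were added to S. cerevisiae in YPD at 30°C, with fixation after 6–7 h for sensitized JTY2953 diluted 1∶200 from overnight and given a final 20 µg/ml, 6 h for dividing JTY2953, and 4.33 h for BY4741. Ethanol-fixed cells stained with SYTOX Green were read by flow cytometry, 10,000 events each. The G1 fraction is the ratio of the Dean-Jett-Fox G1 peak area to the G1 plus G2/M areas.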

Compared with `CC(=O)OCC(=O)NCCCOc1cccc(CN2CCCCC2)c1` [Roxatidine acetate HCl] (57.3977 µM), `Clc1ccccc1CN1CCc2sccc2C1` [Ticlopidine HCl] (75.8175 µM) is higher in “fraction of cells in G1 phase” value: 0.461 for the first, 0.505 for the second.

Compared with `Oc1ncnc2[nH]ncc12` [Allopurinol] (146.936 µM), `Nc1ccc(C(=O)O)c(O)c1` [4-aminosalicylic acid] (130.601 µM) is lower in “fraction of cells in G1 phase” value: 0.483 for the first, 0.481 for the second.

First: NC[C@@H]1O[C@H](O[C@H]2[C@@H](O)[C@H](O[C@@H]3[C@@H](O)[C@H](N)C[C@H](N)[C@H]3O[C@H]3O[C@H](CN)[C@@H](O)[C@H](O)[C@H]3N)O[C@@H]2CO)[C@H](N)[C@@H](O)[C@@H]1O [Neomycin sulfate] (32.5386 µM)
Second: C[C@H](CCC(=O)NCCS(=O)(=O)O)[C@H]1CC[C@H]2[C@@H]3[C@H](O)C[C@@H]4C[C@H](O)CC[C@]4(C)[C@H]3C[C@H](O)[C@]12C [Taurocholic acid, sodium salt hydrate] (38.7811 µM)
The “fraction of cells in G1 phase” value of the first is higher: 0.495 for the first, 0.491 for the second.

`CC(C)C[C@H](NC(=O)[C@@H](COC(C)(C)C)NC(=O)[C@H](Cc1ccc(O)cc1)NC(=O)[C@H](CO)NC(=O)[C@H](Cc1c[nH]c2ccccc12)NC(=O)[C@H](Cc1cnc[nH]1)NC(=O)[C@@H]1CCC(=O)N1)C(=O)N[C@@H](CCCNC(=N)N)C(=O)N1CCC[C@H]1C(=O)NNC(N)=O` [Goserelin acetate] (15.755 µM) and `CCC[S+]([O-])c1ccc2[nH]c(NC(=O)OC)nc2c1` (stereo not drawn) [Ricobendazole] (71.0895 µM) are the same in “fraction of cells in G1 phase” value: 0.485 for the first, 0.485 for the second.
